# Assay results taken from PubChem BioAssay AID2533 (National Center for Advancing Translational Sciences (NCATS), 2010).
# Records with an inconclusive call do not appear. Entries that show only a call come without a potency. Active and inactive are the calls of the source. Calls come from the whole dose curve; as a rule, active = well fitted activation curve with a large enough effect; inconclusive = small, poorly fitted or top-dose-only effect; inactive = flat fitted curve, though single readings scatter.
# Target: Pyruvate kinase PKM (Homo sapiens) (UniProt P14618)
# Sequence (P14618 whole entry, looked up, canonical isoform): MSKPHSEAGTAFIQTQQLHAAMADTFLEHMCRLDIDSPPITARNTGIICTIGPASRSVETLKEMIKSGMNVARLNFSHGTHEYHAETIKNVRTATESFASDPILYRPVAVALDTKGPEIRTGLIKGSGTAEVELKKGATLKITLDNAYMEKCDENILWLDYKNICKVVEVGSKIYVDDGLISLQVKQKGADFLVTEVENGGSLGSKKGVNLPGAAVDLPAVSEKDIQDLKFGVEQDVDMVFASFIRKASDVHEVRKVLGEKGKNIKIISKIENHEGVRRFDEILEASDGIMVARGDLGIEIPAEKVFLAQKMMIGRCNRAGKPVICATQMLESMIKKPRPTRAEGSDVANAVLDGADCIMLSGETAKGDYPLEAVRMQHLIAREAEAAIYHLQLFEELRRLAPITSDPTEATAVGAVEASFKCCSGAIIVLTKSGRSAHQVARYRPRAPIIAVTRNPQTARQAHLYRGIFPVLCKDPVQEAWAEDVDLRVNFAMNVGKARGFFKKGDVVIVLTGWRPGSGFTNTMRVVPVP
# Assay: Confirmation Concentration-Response Assay for Activators of Human Muscle isoform 2 Pyruvate Kinase: for Probe SAR; note: nearly all actives have a fitted effect of over 60% in size
# Conditions: purified PKM2, ATP generation, Kinase-Glo luminescence; series mostly up to 57.5 µM
# Outline: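 Purified hPK-M2 at 0.1 nM final converted ADP (0.1 mM) and PEP (0.5 mM) to ATP over 1 hour at room temperature in imidazole buffer, pH 7.2. ATP formed was measured by Kinase-Glo luminescence, normalized to no-enzyme and uninhibited controls.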
# Potency is the fitted concentration of half-maximal effect.
row,SMILES,Potency
1,Cc1ccn2c(NCc3ccco3)c(-c3ccccc3)nc2c1,inactive
2,Nc1ccc(S(=O)(=O)N2CCN(S(=O)(=O)c3c(F)cccc3F)CC2)cc1,919 nM (active)
3,O=C1c2ccccc2C(=O)N1Cc1cccnc1,inactive
4,CN(C)c1cccc(S(=O)(=O)N2CCCN(S(=O)(=O)c3ccc4c(c3)OCCO4)CC2)c1,163 nM (active)
5,COc1cc(F)c(S(=O)(=O)N2CCCN(S(=O)(=O)c3cccc(NC(C)=O)c3)CC2)c(F)c1,2910 nM (active)
6,CC(=O)Nc1ccc(OC2=NS(=O)(=O)c3ccccc32)cc1,inactive
7,Cc1ccc2nc(-c3ccco3)c(Nc3ccccc3)n2c1,inactive
8,O=S1(=O)N=C(Sc2cccc3cccnc23)c2ccccc21,inactive
9,Cc1cc2c(s1)c1cnn(Cc3cc(F)ccc3F)c(=O)c1n2C,1120 nM (active)
10,O=C1CCc2cc(S(=O)(=O)Nc3cccc(Cl)c3)ccc2N1,410 nM (active)
11,Cc1ccc(Nc2c(-c3ccc(C)o3)nc3ccccn23)cc1,inactive
12,COc1ccc(O)cc1,inactive
13,Cc1ccc(NS(=O)(=O)c2ccc3c(c2)n(C)c(=O)n3C)cc1C,1460 nM (active)
14,O=S1(=O)N=C(Oc2cccc(Br)c2)c2ccccc21,inactive
15,COc1ccc(-c2nc3ccccn3c2Nc2ccccc2C)cc1,14600 nM (active)
16,Cc1ccccc1N(C)C1=N[S+](=O)([O-])c2ccccc21,inactive
17,Cc1ccc(NS(=O)(=O)c2ccc3c(c2)CCC(C)(C)O3)cc1C,inactive
18,O=C1CCc2cc(S(=O)(=O)Nc3ccc(F)cc3)ccc2N1,6510 nM (active)
